# Screening results as filed in PubChem.
# CYP2C19 act – increases human CYP2C19 enzyme activity | P33261 | recombinant CYP2C19, luciferin-H EGE luminescence; active compounds read high; 0 = fully inhibited enzyme, 1 = untreated enzyme | activation factor at 5 µM | 96,000 tested, under 10 active;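 active means activation factor of at least 2 at 5 µM in the primary screen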;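 further: 0 = wells with 2.5 mM tranylcypromine and 1 = vehicle-only wells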
# Cav3 T inh – inhibitors of human Cav3.2 T-type calcium channel | Cav3.2-expressing cells, Fluo-4 calcium fluorescence FDSS; active compounds read low | 100,000 compounds, 4% hits | B-score at 10 µM | AID 449739;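 active means single-dose well whose peak fluorescence ratio is a statistical outlier from its plate by either plate-standardised score or position-corrected B-score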
# CYP2C19 inh – inhibitors of human CYP2C19; P33261; CYP2C19 Supersomes, luciferin-H EGE luminescence, 30 min; inhibition, % at 5 µM; 96,000 compounds, 21% hits; AID 778;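 active means CYP2C19 inhibition above a set limit at 5 µM in the primary screen, cut at about 50% in these data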;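 further: plate controls were negative control wells for no effect and 2.5 mM tranylcypromine positive control for full effect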
# CYP2C9 activ – activators of human CYP2C9. P11712. recombinant CYP2C9, luciferin-H conversion, luminescence; active compounds read high; factor 1 = untreated enzyme, 0 = blocked. activation factor at 5 µM. 96,000 compounds, 1.4% hits. AID 1024;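 active means activation factor of 2 or more for CYP2C9 at a 5 µM dose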;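 further: 0 = sulfaphenazole-blocked wells and 1 = vehicle-only wells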
# CYP2C9 inh – human CYP2C9 inhibition | 96,000 compounds, 20% hits | inhibition, % at 5 µM | P11712 | CYP2C9 Supersomes, luciferin-H conversion, luminescence;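 active means blocking of liver enzyme CYP2C9 beyond about 50% at 5 µM, limit read from the data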
# * hit, by the source's call; · = no result given. This is a sample that favours compounds with a hit; in the whole collection about 27% have one here.
SMILES,CYP2C19 act,Cav3 T inh,CYP2C19 inh,CYP2C9 activ,CYP2C9 inh
COC(=O)[C@@H]1CCCN1C(=O)[C@@H](NC(=O)OC(C)(C)C)C(C)C,·,1.1,·,·,·
COc1ccc(S(=O)(=O)Nc2ccc(F)c(F)c2)cc1Cl,0.4,-3.8,61*,0.7,34
CC1(C)CC(=O)C(CCC(=O)c2ccccc2)C(C)(C)N1 (stereo not drawn),1,·,0,1.1,-6
O=C(NCc1ccco1)c1ccc(S(=O)(=O)N2CCOCC2)cc1,1,0.43,4,0.9,8
CCCNC(=O)NCCc1ccncc1,0.7,-0.072,33,0.6,39
CCC(C)NS(=O)(=O)c1ccc(OCC(=O)N2CCCCC2)cc1 (stereo not drawn),1,0.65,0,1,-5
COC(=O)c1cc(NC(=O)c2cccc(C(F)(F)F)c2)c(=O)oc1C/C=N/OCc1cccc(Cl)c1Cl,1.1,-4.6*,-5,1.7,-67
CCOC(=O)c1ccc(NC(=O)COc2ccc(-n3cnnn3)cc2)cc1,1.1,-0.36,-8,1.1,-9
c1coc(CNc2nc(N3CCCCC3)nc3ccccc23)c1,0.8,-4.3*,16,0.8,24
Cc1cc2oc(=O)c3c(c2cc1OCc1nn[nH]n1)CCCC3,0.9,0.85,13,0.6,38
CC(SC1CCCC1)C(=O)NC(C)(C#N)C(C)C (stereo not drawn),0.8,-0.67,16,0.9,6
Cc1cccc(-c2nc(CN3CCCC(C(=O)NC4CCCCCC4)C3)c(C)o2)c1 (stereo not drawn),0.8,-6.9*,19,0.6,44
COc1cc(Cl)c(C)cc1NC(=O)COC(=O)c1cnc(C)cn1,0.4,0.18,57*,0.8,19
Cc1nn(Cc2ccccc2Cl)c(C)c1NC(=O)c1nc2ncccn2n1,·,0.093,·,·,·
c1ccc(N2CCN(c3ncnc4sc5c(c34)CCC5)CC2)cc1,0.2,-0.37,75*,0.3,72*
COc1ccccc1CN(Cc1cc2c(C)ccc(C)c2[nH]c1=O)Cc1nnnn1Cc1ccco1,0.4,-1.9,60*,0.2,80*
COc1ccccc1NC(=O)N1CCC(c2nc3cc(C)c(C)cc3[nH]2)CC1,·,-0.57,·,·,·
COC(=O)COc1cccc(NS(=O)(=O)c2ccc(NC(C)=O)cc2)c1,0.7,0.11,33,0.7,26
CC(C)(C)OC(=O)N1CCC[C@H]1c1nnc(SCc2c(F)cccc2Cl)o1,0.6,-2.6,45,0.2,76*
c1coc(CN=C2NC(=NCc3ccco3)c3ccccc32)c1,0.4,-0.2,55*,0.6,40
O=C1C2C3c4ccccc4C(c4ccccc43)[C@@H]2c2nc3ccccc3n21 (stereo partly drawn),0.9,·,5,0.8,15
Cc1ccc(CSc2nnc(-c3ccncc3)n2C)cc1,0.3,0.34,73*,0.8,18
O=C(CCn1c(=O)oc2ccccc21)N1CCN(C(c2ccccc2)c2ccccc2)CC1,1,·,4,0.3,66*
CCOC(=O)C1=C(C)C(c2ccc(OC)cc2)NC(=S)N1 (stereo not drawn),0.4,-0.11,59*,0.2,82*
CC1(C)NC(=O)N(CC(O)COc2ccc(-c3ccccc3)cc2)C1=O (stereo not drawn),0.6,0.25,44,0.9,13
SMILES,CYP2C19 act,Cav3 T inh,CYP2C19 inh,CYP2C9 activ,CYP2C9 inh
CCCCC(=O)Nc1c(C)cc(C)cc1Cl,0.7,1.3,26,0.9,13
NS(=O)(=O)c1cc(C2(O)NC(=O)c3ccccc32)ccc1Cl (stereo not drawn),·,-0.49,·,·,·
Cc1cccc(Oc2cc(N)cc([N+](=O)[O-])c2)c1,0.4,·,60*,0.7,34
Cc1onc(-c2ccccc2Cl)c1C(=O)Nc1cnn(Cc2ccccc2)c1,0.9,-1.7,9,0.6,37
Cc1cc(NC(=O)CN2CC(C)OC(C)C2)n(-c2nc3ccccc3s2)n1 (stereo not drawn),0.4,1.3,57*,0.4,56*
CN1CCN(C(=O)c2cn(-c3ccccc3)nc2-c2cccnc2)CC1,1,-0.0032,-2,1.3,-30
CCNC(=O)N1CCOCC1,1,-0.19,0,1,5
COc1cc(CNCc2ccccn2)ccc1OCc1ccc(Cl)cc1Cl,0.3,0.067,73*,0.8,17
CCC(C)(C(=O)NC1CCCCC1)N(C(=O)CNC(C)=O)c1c(C)n(C)n(-c2ccccc2)c1=O (stereo not drawn),1.1,-0.03,-11,1.2,-24
COc1ccc(N2CCN(C(=O)CCc3ccc(S(=O)(=O)NC(C)C)cc3)CC2)cc1,·,0.099,·,·,·
CCc1ccc(-c2nc(CN3CCC(C(=O)NCCc4ccc(OC)c(OC)c4)CC3)c(C)o2)cc1,0.8,-3.3,19,0.6,38
Cc1ccc(C(=O)ONc2ccc(N=O)cc2)cc1,1,0.31,-4,0.1,93*
COC(=O)C1C(=O)C2=C(CC1C)NC(C)=C(C(=O)OC(C)C)C2c1ccc(OC)c(O)c1 (stereo not drawn),1.1,-0.028,-11,0.8,15
CCOC(=O)CC(=O)Nc1ccc(Br)cc1C(=O)O,0.8,1.1,15,0.6,45
O=C(c1cccs1)N1CCC(c2nc3c(nnn3Cc3ccccc3)c(=O)[nH]2)CC1,0.9,0.21,9,0.4,59*
COc1ccc(S(=O)(=O)Nc2ccc(S(=O)(=O)N3CCOCC3)cc2)cc1C,0.2,0.7,76*,0.1,93*
CCSc1nc2cc(OC)c(OC)cc2c(=O)n1CCc1ccccc1,0.8,-1.4,19,0.5,49
CCc1nc(SCC(=O)N2CCN(c3ccccc3)CC2)c2oc3ccccc3c2n1,0.9,-0.59,11,0.9,14
Cn1c(CNC(=O)c2ccc(F)cc2)nc2ccccc21,0.3,0.5,72*,1.4,-38
CCOc1ccc(N(CC(=O)NCC2CCCO2)S(=O)(=O)c2ccc(OC)c(OC)c2)cc1 (stereo not drawn),·,1.7,·,·,·
CCOc1ccc(CCNC(=O)C2CCN(c3nn4c(=O)cc(C)nc4s3)CC2)cc1OCC,0.5,0.7,54*,0.4,57*
CC(Sc1nc(N2CCOCC2)nc(N2CCOCC2)n1)C(=O)Nc1ccccc1 (stereo not drawn),0.7,0.14,32,0.2,79*
C=CCNC(=O)C1=NOC(CNC(=O)c2c(-c3ccccc3Cl)noc2C)C1 (stereo not drawn),1,·,3,1,0
CCn1c(=O)c(C(=O)NCc2ccc(OC)cc2)c(O)c2ccccc21,0.6,-0.39,36,0.3,68*
Cn1c2ccccc2c2c(C(=O)N3CCN(C(=O)c4ccco4)CC3)cn(C3CCCCC3)c(=O)c21,0.6,1.5,40,0.3,74*
O=C(NCC(=O)N1CCCCC1)c1ccc(Cl)cc1Cl,0.5,0.61,46,1.2,-20
COc1ccc(S(=O)(=O)N2Cc3ccccc3CC2C(=O)Nc2ccc(O)cc2)cc1OC (stereo not drawn),0.2,0.37,80*,0.1,91*
CC(C)(C)OC(=O)N[C@@H](CCCCNC(=O)OCc1ccccc1)c1nnc([C@H](CCCCNC(=O)OCc2ccccc2)NC(=O)OC(C)(C)C)o1,·,-2.8*,·,·,·
CNC(=S)NNC(=O)c1sccc1OCc1ccc(Cl)cc1Cl,0.9,0.38,6,0.9,6
Cc1cccc(-c2noc(CCCOc3ccc(Cl)cc3Cl)n2)c1,0.7,-3.7,30,0.6,39
